According to ChEMBL document CHEMBL1961873, “Compounds: GSK PKIS; Assays: Nanosyn kinase panel” (2012):

What was measured:
[1] = biological target: T1, Aurora kinase A (Homo sapiens) (UniProt O14965); conditions: at 1 µM;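 note: values are mean percent inhibition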
T1 sequence (whole entry): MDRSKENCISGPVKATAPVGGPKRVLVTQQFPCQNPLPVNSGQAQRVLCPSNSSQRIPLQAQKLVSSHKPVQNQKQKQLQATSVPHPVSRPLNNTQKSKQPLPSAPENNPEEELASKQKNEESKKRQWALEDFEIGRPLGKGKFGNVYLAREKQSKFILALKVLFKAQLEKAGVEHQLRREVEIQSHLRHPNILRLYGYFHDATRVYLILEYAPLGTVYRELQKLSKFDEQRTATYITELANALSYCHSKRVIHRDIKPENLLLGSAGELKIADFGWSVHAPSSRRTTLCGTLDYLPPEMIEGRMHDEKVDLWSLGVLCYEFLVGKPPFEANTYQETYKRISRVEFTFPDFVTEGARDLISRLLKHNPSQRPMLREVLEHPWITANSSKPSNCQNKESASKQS

[2] = biological target: Aurora kinase B (Homo sapiens) (UniProt Q96GD4); conditions: at 0.1 µM
[3] = biological target: Aurora kinase B (Homo sapiens) (UniProt Q96GD4); conditions: at 1 µM
[4] = biological target: T2, Aurora kinase C (Homo sapiens) (UniProt Q9UQB9); conditions: at 0.1 µM
T2 sequence (whole entry): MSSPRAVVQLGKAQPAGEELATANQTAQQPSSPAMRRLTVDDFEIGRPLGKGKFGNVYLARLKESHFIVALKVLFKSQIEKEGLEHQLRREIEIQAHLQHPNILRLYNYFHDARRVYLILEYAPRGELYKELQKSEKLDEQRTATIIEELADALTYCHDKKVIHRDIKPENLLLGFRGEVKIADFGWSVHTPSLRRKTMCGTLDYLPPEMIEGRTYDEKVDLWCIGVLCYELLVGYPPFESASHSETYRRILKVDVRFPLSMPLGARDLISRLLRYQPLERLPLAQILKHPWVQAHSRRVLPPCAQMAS

[5] = biological target: T2, Aurora kinase C (Homo sapiens); conditions: at 1 µM
[6] = biological target: Serine/threonine-protein kinase 10 (Homo sapiens) (UniProt O94804); conditions: at 0.1 µM
[7] = biological target: Serine/threonine-protein kinase 10 (Homo sapiens) (UniProt O94804); conditions: at 1 µM
[8] = biological target: T3, Mitogen-activated protein kinase kinase kinase kinase 2 (Homo sapiens) (UniProt Q12851); conditions: at 0.1 µM
T3 sequence (whole entry): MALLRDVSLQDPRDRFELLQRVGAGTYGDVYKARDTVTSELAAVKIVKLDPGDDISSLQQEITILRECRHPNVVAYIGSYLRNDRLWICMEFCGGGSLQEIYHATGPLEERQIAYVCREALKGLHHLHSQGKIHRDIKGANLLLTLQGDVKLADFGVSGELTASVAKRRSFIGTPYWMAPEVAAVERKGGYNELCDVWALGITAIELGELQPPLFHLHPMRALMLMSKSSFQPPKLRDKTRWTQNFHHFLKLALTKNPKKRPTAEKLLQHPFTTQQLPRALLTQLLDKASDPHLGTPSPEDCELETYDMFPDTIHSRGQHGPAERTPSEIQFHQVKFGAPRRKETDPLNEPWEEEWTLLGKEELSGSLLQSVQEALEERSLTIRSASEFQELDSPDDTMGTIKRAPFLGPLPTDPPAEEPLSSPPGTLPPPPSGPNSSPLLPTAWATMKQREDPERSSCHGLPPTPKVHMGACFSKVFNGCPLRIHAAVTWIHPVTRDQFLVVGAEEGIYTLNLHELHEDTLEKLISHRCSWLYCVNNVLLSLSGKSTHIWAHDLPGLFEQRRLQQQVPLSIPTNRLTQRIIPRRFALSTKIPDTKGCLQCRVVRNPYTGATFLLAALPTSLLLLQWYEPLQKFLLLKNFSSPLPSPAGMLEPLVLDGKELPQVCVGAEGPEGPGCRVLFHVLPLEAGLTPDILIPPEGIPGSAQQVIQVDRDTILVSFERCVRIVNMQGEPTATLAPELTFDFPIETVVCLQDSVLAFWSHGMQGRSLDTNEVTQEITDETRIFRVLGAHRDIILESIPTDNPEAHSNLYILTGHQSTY

[9] = biological target: T3, Mitogen-activated protein kinase kinase kinase kinase 2 (Homo sapiens); conditions: at 1 µM
[10] = biological target: Mitogen-activated protein kinase kinase kinase kinase 4 (Homo sapiens) (UniProt O95819); conditions: at 0.1 µM
[11] = biological target: Mitogen-activated protein kinase kinase kinase kinase 4 (Homo sapiens) (UniProt O95819); conditions: at 1 µM
[12] = biological target: Dual specificity mitogen-activated protein kinase kinase 1 (Homo sapiens) (UniProt Q02750); conditions: at 0.1 µM
[13] = biological target: Dual specificity mitogen-activated protein kinase kinase 1 (Homo sapiens) (UniProt Q02750); conditions: at 1 µM
[14] = biological target: Misshapen-like kinase 1 (Homo sapiens) (UniProt Q8N4C8); conditions: at 0.1 µM
[15] = biological target: Misshapen-like kinase 1 (Homo sapiens) (UniProt Q8N4C8); conditions: at 1 µM
[16] = biological target: T4, Serine/threonine-protein kinase 4 (Homo sapiens) (UniProt Q13043); conditions: at 0.1 µM
T4 sequence (whole entry): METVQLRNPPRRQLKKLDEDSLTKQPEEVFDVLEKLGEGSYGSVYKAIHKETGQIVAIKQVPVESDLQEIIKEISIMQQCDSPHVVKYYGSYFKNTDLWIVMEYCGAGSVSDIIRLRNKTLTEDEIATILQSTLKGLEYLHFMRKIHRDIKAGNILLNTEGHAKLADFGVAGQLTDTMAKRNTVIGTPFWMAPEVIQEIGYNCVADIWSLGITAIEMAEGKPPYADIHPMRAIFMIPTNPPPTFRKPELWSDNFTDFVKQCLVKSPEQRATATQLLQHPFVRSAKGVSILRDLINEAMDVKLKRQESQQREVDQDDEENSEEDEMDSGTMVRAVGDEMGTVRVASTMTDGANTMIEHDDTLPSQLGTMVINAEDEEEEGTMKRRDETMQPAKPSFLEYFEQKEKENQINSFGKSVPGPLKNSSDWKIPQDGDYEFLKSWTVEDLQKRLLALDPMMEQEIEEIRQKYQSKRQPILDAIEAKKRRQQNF

[17] = biological target: T4, Serine/threonine-protein kinase 4 (Homo sapiens); conditions: at 1 µM
[18] = biological target: T5, Serine/threonine-protein kinase 3 (Homo sapiens) (UniProt Q13188); conditions: at 0.1 µM
T5 sequence (whole entry): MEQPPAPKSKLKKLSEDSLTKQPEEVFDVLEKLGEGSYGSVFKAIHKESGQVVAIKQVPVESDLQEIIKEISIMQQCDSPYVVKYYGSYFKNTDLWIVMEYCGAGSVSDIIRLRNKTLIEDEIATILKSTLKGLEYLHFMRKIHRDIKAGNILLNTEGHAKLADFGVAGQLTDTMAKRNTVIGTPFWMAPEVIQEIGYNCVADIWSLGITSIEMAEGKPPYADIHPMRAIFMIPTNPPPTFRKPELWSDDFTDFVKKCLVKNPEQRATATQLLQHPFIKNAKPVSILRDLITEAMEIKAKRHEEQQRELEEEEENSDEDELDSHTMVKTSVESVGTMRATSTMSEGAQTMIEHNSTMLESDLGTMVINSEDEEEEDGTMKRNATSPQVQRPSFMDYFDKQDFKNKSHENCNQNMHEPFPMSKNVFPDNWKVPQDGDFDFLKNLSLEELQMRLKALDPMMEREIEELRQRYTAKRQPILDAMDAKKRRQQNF

[19] = biological target: T5, Serine/threonine-protein kinase 3 (Homo sapiens); conditions: at 1 µM
[20] = biological target: Serine/threonine-protein kinase 26 (Homo sapiens) (UniProt Q9P289); conditions: at 0.1 µM
Serine/threonine-protein kinase 26 (Homo sapiens), sequence (Q9P289 2-416 limits assumed): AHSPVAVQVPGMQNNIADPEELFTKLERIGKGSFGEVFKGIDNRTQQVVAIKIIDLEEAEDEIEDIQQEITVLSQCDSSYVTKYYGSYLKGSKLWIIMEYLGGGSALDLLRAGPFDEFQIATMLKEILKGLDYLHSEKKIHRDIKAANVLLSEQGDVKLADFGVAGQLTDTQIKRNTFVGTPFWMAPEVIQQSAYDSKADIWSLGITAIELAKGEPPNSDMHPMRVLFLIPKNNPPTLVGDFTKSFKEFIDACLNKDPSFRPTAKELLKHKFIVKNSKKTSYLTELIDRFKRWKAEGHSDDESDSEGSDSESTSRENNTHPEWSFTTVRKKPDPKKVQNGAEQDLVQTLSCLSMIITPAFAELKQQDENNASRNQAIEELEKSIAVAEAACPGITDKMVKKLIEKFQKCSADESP

Mitogen-activated protein kinase kinase kinase kinase 4 (Homo sapiens), sequence (O95819 2-1239 limits assumed): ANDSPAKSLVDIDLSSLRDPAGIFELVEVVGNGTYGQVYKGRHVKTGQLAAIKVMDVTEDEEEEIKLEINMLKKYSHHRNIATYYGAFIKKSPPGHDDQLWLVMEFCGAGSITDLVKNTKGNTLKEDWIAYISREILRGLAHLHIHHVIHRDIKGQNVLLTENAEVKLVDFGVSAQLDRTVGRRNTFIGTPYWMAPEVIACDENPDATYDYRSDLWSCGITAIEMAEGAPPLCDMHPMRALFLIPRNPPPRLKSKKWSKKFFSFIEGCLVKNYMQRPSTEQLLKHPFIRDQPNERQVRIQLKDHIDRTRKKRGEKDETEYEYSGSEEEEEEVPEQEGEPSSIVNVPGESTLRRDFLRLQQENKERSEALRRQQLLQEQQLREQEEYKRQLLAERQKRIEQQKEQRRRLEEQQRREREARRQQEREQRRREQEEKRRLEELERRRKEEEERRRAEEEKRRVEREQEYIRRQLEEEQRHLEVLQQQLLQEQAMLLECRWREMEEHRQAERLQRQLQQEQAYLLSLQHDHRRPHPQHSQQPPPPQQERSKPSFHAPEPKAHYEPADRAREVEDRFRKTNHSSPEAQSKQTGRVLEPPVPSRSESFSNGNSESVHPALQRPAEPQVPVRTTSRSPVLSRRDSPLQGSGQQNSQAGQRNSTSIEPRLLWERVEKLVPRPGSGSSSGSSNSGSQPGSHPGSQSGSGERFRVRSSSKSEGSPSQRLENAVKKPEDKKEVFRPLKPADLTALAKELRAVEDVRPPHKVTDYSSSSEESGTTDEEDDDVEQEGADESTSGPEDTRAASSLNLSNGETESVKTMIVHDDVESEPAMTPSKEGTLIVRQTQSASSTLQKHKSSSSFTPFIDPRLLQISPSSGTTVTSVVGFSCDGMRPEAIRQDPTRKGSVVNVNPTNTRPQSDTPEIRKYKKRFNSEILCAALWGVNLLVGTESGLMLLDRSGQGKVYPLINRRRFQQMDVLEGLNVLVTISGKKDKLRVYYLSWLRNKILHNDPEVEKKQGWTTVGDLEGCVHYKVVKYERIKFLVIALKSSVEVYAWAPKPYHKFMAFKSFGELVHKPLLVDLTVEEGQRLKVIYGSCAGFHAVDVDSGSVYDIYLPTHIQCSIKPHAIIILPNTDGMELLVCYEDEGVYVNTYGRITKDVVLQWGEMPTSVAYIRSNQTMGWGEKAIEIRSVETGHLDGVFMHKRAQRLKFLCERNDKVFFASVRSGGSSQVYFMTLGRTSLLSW
Aurora kinase B (Homo sapiens), sequence (Q96GD4 whole entry): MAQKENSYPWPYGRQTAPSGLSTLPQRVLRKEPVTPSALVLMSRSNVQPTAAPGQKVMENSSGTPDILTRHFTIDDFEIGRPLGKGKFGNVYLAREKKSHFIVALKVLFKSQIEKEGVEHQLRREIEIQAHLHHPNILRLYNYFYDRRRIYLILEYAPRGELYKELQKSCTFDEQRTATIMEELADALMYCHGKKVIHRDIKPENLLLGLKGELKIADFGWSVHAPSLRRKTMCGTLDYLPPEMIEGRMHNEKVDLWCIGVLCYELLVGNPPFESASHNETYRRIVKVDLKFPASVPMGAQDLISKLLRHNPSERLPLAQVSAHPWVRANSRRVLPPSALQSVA
Serine/threonine-protein kinase 10 (Homo sapiens), sequence (O94804 whole entry, looked up): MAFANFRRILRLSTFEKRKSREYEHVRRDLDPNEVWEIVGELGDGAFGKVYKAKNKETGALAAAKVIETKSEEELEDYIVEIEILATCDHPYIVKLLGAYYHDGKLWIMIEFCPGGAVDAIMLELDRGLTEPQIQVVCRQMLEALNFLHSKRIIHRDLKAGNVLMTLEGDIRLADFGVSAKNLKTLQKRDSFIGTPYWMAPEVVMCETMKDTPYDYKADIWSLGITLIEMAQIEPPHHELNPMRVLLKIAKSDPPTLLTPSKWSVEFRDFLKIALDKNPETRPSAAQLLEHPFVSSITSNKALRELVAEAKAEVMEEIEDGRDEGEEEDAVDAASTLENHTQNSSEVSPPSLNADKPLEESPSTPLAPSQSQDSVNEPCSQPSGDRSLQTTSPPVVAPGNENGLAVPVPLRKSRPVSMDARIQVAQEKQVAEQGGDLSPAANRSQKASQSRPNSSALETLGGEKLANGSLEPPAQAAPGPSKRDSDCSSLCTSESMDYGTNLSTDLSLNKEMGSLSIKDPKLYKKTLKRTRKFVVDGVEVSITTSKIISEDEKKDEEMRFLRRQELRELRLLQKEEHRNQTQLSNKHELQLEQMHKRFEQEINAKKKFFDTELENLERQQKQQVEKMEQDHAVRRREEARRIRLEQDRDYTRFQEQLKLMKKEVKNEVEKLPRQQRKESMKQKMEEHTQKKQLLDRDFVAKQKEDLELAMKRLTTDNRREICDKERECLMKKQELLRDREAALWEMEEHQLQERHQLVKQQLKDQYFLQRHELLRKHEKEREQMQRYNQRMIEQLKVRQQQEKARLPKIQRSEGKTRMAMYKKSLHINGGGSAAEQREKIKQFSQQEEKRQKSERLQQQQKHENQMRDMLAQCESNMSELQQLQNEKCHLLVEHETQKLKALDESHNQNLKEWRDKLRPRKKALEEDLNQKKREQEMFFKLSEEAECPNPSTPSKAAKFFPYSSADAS
Dual specificity mitogen-activated protein kinase kinase 1 (Homo sapiens), sequence (Q02750 whole entry): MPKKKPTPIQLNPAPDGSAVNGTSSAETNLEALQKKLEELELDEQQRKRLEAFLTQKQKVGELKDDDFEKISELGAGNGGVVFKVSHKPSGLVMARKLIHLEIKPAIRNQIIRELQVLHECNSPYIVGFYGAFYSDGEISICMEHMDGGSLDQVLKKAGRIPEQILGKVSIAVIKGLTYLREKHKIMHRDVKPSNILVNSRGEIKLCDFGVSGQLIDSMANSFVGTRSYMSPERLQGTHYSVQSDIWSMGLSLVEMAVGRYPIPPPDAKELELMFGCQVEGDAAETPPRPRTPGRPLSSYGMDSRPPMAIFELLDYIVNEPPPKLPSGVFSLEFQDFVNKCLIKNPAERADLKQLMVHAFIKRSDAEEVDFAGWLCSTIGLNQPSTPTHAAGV
Misshapen-like kinase 1 (Homo sapiens), sequence (Q8N4C8 whole entry, looked up): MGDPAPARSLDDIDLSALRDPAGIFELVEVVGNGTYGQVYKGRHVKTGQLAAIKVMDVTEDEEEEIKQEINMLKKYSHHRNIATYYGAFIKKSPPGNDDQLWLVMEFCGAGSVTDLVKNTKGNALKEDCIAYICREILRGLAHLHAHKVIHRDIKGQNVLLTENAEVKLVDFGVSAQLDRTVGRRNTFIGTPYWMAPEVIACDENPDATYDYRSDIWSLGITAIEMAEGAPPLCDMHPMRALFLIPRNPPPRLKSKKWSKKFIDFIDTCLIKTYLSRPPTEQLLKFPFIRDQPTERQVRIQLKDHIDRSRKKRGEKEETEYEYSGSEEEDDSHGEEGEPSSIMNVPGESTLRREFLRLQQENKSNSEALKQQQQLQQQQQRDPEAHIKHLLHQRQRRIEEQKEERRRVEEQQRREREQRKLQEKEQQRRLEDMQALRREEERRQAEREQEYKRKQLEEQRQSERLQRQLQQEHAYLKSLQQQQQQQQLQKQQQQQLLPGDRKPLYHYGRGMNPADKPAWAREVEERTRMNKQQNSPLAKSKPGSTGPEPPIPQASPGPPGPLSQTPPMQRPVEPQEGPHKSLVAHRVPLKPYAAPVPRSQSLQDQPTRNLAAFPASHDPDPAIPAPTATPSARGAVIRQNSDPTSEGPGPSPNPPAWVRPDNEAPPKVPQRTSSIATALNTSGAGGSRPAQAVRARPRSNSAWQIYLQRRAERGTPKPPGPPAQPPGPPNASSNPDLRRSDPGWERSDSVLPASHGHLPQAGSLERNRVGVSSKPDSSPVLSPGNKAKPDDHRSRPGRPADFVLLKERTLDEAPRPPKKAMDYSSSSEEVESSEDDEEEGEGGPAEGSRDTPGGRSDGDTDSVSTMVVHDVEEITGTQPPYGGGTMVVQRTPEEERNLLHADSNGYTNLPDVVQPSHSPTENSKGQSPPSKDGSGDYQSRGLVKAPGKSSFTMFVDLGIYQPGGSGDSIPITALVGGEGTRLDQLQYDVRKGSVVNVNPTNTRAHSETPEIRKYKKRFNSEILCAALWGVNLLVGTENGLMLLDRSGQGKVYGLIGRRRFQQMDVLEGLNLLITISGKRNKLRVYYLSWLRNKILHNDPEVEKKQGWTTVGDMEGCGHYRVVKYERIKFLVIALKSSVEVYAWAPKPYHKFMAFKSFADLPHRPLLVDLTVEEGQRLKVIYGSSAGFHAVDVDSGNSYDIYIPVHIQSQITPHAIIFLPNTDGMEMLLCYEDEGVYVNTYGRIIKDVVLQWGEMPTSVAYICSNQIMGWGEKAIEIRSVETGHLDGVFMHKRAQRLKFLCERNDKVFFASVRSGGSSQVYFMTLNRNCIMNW

SMILES | inhibition [1] [%] | inhibition [2] [%] | inhibition [3] [%] | inhibition [4] [%] | inhibition [5] [%] | inhibition [6] [%] | inhibition [7] [%] | inhibition [8] [%] | inhibition [9] [%] | inhibition [10] [%] | inhibition [11] [%] | inhibition [12] [%] | inhibition [13] [%] | inhibition [14] [%] | inhibition [15] [%] | inhibition [16] [%] | inhibition [17] [%] | inhibition [18] [%] | inhibition [19] [%] | inhibition [20] [%]
Cn1cc(C=C2C(=O)Nc3cccnc32)c2ccccc21 | 57 | 7.66 | 55.1 | 5.21 | 62.6 | 3.81 | 12 | 2.96 | 17.9 | 6.66 | 29 | 2.69 | 7.29 | 7.13 | 23.6 | 13.7 | 47.9 | 10.5 | 33.8 | 1.41
CCc1cccc(NC(=O)Nc2ccc(Oc3ccc4nc(NC(=O)OC)[nH]c4c3)cc2)c1 | 8.38 | 7.89 | 15.6 | 10.3 | 37.5 | 46.8 | 57.8 | 1.82 | 5.21 | 1.49 | 3.37 | 1.28 | 1.44 | 3.46 | 3.01 | 3.69 | 8.88 | 5.1 | 4.89 | 2.48
CC(=O)Nc1cccc(C#Cc2cncnc2Nc2ccc(OCc3cccc(F)c3)c(Cl)c2)n1 | 2.65 | 3.23 | 1.96 | 3.46 | -5.73 | 4.04 | 14.4 | 2.81 | 2.04 | -0.3 | 8.1 | -0.39 | -1.7 | 0.33 | 10.7 | 4 | 7.41 | 3.99 | 8.13 | 2.55
Cc1nnc(-c2ccc(C)c(-c3ccc(C(=O)Nc4cccc(C#N)c4)cc3)c2)o1 | 5.96 | 2.83 | 4.74 | 1.31 | -2.81 | 4.18 | 5.45 | -0.38 | 2.09 | 5.31 | 10.6 | 2.51 | 1.55 | 4.46 | 9.13 | 1.52 | 6 | 2.65 | 6.4 | -1.07
Nc1ncnc2occ(-c3ccc(NC(=O)Nc4cccc(C(F)(F)F)c4)cc3)c12 | 60.4 | 30.7 | 66.7 | 42.5 | 88.8 | 26.4 | 67.9 | 28.7 | 59.2 | 2.65 | 12.3 | 4.53 | 4.91 | 3.8 | 8.17 | 5.73 | 15.6 | 5.7 | 13.3 | -2.6
NC(=O)c1ccc(-c2nc(-c3ccccn3)c(-c3ccc4c(c3)OCO4)[nH]2)cc1 | 3.93 | 4.83 | 4.45 | 1.68 | -2.72 | 6.27 | 3.54 | 0.64 | 2.35 | 1.99 | 5.75 | 3.95 | 3.52 | 2.63 | 7.53 | 3.9 | 3.51 | 4.2 | 3.42 | -0.92
CS(=O)(=O)CCNCc1nc(-c2ccc3ncnc(Nc4ccc(F)c(Cl)c4)c3c2)cs1 | 9.04 | 3.41 | 6.36 | 2.51 | -0.59 | 5.44 | 27.7 | 1.34 | 2.52 | 3.38 | 4.84 | 1.19 | 2.66 | 2.93 | 3.2 | 4.8 | 6.35 | 5.67 | 4.59 | 2.56
Cc1ccc(C(=O)NC2CCCCC2)cc1-c1ccc(C(=O)NCC2CC2)cc1 | 4.4 | 3.05 | 7.57 | 2.71 | 14 | 7.27 | 6.5 | 2.78 | 2.05 | 2.48 | 0.87 | 4.37 | 4.68 | 4.93 | 1.64 | 5.76 | 4.46 | 6.92 | 4.05 | 1.41
CCN1CCC(CC(=O)Nc2n[nH]c3nc(-c4cccs4)c(Br)cc23)CC1 | 0.27 | -0.51 | 3.7 | -1.4 | -3.08 | -1.57 | 1.93 | 0.32 | 2.2 | 0.23 | 9.82 | -3.83 | -4.66 | -1.72 | 5.84 | -4.72 | -4.38 | -4.72 | -2.74 | 2.05
O=C1NC(=O)C(c2cccc(Cl)c2)=C1Nc1ccc(O)c(Cl)c1 | 11.1 | 1.17 | 6.09 | 1.02 | 13.1 | 6.26 | 46.3 | 4 | 21.3 | 1.83 | 7.19 | 0.81 | 7.65 | 2.81 | 7.79 | 33.6 | 75.2 | 24.3 | 66.8 | 1.93
CC(C)=Cc1cccc2c1/C(=N/Nc1ccc(S(N)(=O)=O)cc1)C(=O)N2 | 93.1 | 8.72 | 45 | 5.14 | 65.6 | 1.18 | 10.2 | 1.89 | 6.11 | 3.27 | 31.3 | 0.02 | 2.23 | 3.63 | 25.1 | 66.6 | 84.5 | 52.6 | 82.4 | 4.55
CCn1c(-c2nonc2N)nc2c(C#CC(C)(C)O)nc(OC[C@@H](N)c3ccccc3)cc21 | 11.7 | 2.1 | 7.36 | 4.3 | -0.02 | -0.81 | 7.62 | 0.61 | 8.96 | 1.21 | 14.1 | -0.93 | 3.8 | -1.26 | 9.85 | -2.01 | 15.2 | -1.88 | 11.8 | 1.4
CCn1c(-c2nonc2N)nc2c(N3CCCC3)nccc21 | 2.53 | -1.12 | 5.43 | 0.17 | -2.42 | -0.24 | 2.42 | 1.22 | 4.2 | 0.97 | 2.78 | -2.28 | -2.11 | 0.71 | 2.4 | -1.49 | -1.2 | -2.05 | 0.3 | 0.47
